Assay outcomes (PubChem BioAssay)
HCV inh: inhibitors of hepatitis C virus infection; AID 651820; 340,000 compounds, 3.4% hits; Huh7.5.1 HCVcc-Cre infection, luciferase reporter, 44 h; Potency, µM (doses to about 41.8 µM), most hits filed as inhibitors
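Luciferase read-out (15 sec integration) after a 15 min room-temperature substrate step quantifies HCVcc-Cre infection. Cells, 1,000 per well, had compound added 4 h post-plating, then virus at ~0.5 moi, and were cultured 44 h.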
CHX counter: counter-screen for Shiga toxin inhibitors: cycloheximide protein synthesis inhibition; max response, %; 300,000 compounds, 12% hits; AID 2314; cell reporter, cycloheximide protein synthesis inhibition counterscreen; in the data active = max response mostly above about 13%, no sharp cut-off; inactive = mostly below about 14%; note: read at 38.3 µM for the half of the compounds with a filed dose
Pf growth 96h: inhibits malaria parasite growth, 96 h; P. falciparum luciferase reporter growth, 96 h; Potency, µM (highest dose often 28.7 µM), hits mostly inhibitors; 320,000 compounds, 6.9% hits
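Plates of compound plus infected erythrocytes (2% hematocrit, 0.05% parasitemia final) incubate 96 hours, 37 C, 5% CO2. Detection reagent added; reduced luminescence from the parasites' luciferase reporter flags inhibition.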
Pf growth 48h: inhibits P. falciparum growth in the first generation, 48 h; P. falciparum luciferase growth in erythrocytes, 48 h; Potency, µM (series often up to 28.7 µM), actives largely listed as inhibitors; 310,000 compounds, 5.9% hits; AID 504832
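A one-generation exposure of luciferase-tagged malaria parasites in RPMI 1640/Albumax erythrocyte culture, 37 C and 5% CO2. Inhibition is inferred from decreased luminescence after adding detection reagent.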
HCMV inh: inhibitors of human cytomegalovirus; HFF cells, HCMV-luciferase reporter, 72 h; active compounds read low; activity change, negative = inhibition, % at 57.5 µM; 410,000 compounds, 4.5% hits; in the data active = activity change below about -60%; inconclusive = no clear call, values can overlap the other calls; inactive = above about -39%
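Two compound doses tested in HFFs infected with HCMV-luciferase, MOI 1 PFU/cell, 72 h at 37C. Lysate luminescence read with OneGlo; data normalized against buffer-only and 10uM Salinomycin inhibitor controls.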
Shiga toxin inh: Shiga toxin inhibition; Vero cells, Shiga toxin protein synthesis inhibition reporter; inhibition, % at 38.7 µM; 290,000 compounds, 9.2% hits; AID 2315; in the data active = inhibition mostly above about 28%, no sharp cut-off; inactive = mostly below about 43%
Each line names hits and unclear results; the compound was inactive in the other large screens. Rows were chosen to be rich in hits. Some 21% of all compounds tested hit in one or more screens of this group. Unless noted, calls come from the whole dose curve; as a rule, active = well fitted inhibition curve with a large enough effect; inconclusive = small, poorly fitted or top-dose-only effect, or another doubt; inactive = no such curve, though single readings can be large or run the other way.

O=C(Nc1ccc(Br)cc1)c1cccc(S(=O)(=O)N2CCc3ccccc32)c1	HCMV inh -61 (no result: HCV inh, CHX counter, Pf growth 96h, Pf growth 48h, Shiga toxin inh)
CCOc1ccc(N(CC(=O)NCCOc2ccc(C)cc2)S(=O)(=O)c2ccccc2)cc1	Pf growth 96h inconclusive, Pf growth 48h 10.4µM
COc1cccc(CN(C)C(=O)c2cc(-c3ccc(F)cc3)nc3ccccc23)c1	HCV inh 31.6µM, Pf growth 96h 13.1µM, Pf growth 48h inconclusive (no result: HCMV inh)
NC(=O)c1ccccc1NC(=O)c1ccc2c(c1)OCO2	CHX counter 41, Shiga toxin inh 55
COc1cccc(-c2ccc(NC(=O)C3CCCN(Cc4cc(C)[nH]n4)C3)cc2)c1 (centres undefined)	HCV inh inconclusive, Pf growth 48h inconclusive, HCMV inh inconclusive
COc1cc(OC)cc(C(=O)NC(=S)NCCc2ccccc2)c1	CHX counter 14
CCOC(=O)N1CCc2c(sc3c2c(=O)n(Cc2ccccc2)c(=O)n3CC(=O)Nc2ccccc2F)C1	none (no result: HCV inh, CHX counter, Pf growth 96h, Pf growth 48h, Shiga toxin inh)
COc1ccc(CN2CCNC(=O)C2CC(=O)NCCCC2CCCC2)c(C)c1C (centres undefined)	none
COc1ccc(C(=O)NCCS(=O)(=O)N2CCN(C(=O)c3ccco3)CC2)cc1	none (no result: CHX counter, Shiga toxin inh)
COc1ccc(S(N)(=O)=O)cc1C(=O)OCCCC(=O)c1ccccc1	Pf growth 96h 15µM, Pf growth 48h inconclusive (no result: CHX counter, Shiga toxin inh)
Cc1ccc(C(=O)O)cc1NC(=O)C1CCN(S(=O)(=O)c2ccc3c(c2)OCCO3)CC1	none (no result: CHX counter, Pf growth 96h, Pf growth 48h, Shiga toxin inh)
COc1cc([N+](=O)[O-])c(OC)cc1SCc1n[nH]c(=S)n1-c1ccc(F)cc1	Pf growth 96h 1.65µM
Cc1nnc2c3ccccc3c(-c3ccccc3)nn12	HCMV inh -66 (no result: CHX counter, Pf growth 96h, Pf growth 48h, Shiga toxin inh)
CS(=O)(=O)Nc1ccc(-c2ccc3nccn3c2)cc1	none (no result: HCV inh, CHX counter, Pf growth 96h, Pf growth 48h, Shiga toxin inh)
COc1cc(C(=O)NCc2ncccc2C)ccc1OC1CCN(C(C)=O)CC1	Pf growth 96h 15µM (no result: HCV inh)
CCCCCn1c(=N)n(CC(O)COc2cccc(C)c2)c2ccccc21 (centres undefined)	HCMV inh -105 (no result: HCV inh, CHX counter, Pf growth 96h, Pf growth 48h, Shiga toxin inh)
Cc1cc([N+](=O)[O-])ccc1NC(=O)c1ccco1	Pf growth 96h inconclusive
Nc1ncnc2c1ncn2[C@@H]1O[C@H](C(=O)NS(=O)(=O)c2ccccc2[N+](=O)[O-])[C@@H](O)[C@H]1O	none (no result: HCV inh, CHX counter, Pf growth 96h, Pf growth 48h, Shiga toxin inh)
Cn1c(O)c(C=NC2CCCCCC2)c(=O)[nH]c1=S	none
CCCCCCOC1(c2ccccc2)OC(=O)c2ccccc21 (centres undefined)	HCV inh inconclusive, Pf growth 96h 8.28µM, Pf growth 48h 10.4µM
CS(=O)(=O)Nc1ccc2c(c1)ncn2CCc1ccccc1	none
O=C(c1ccc(Cl)cc1Cl)N1CCOCC1	none (no result: CHX counter, Pf growth 96h, Pf growth 48h, Shiga toxin inh)
CCc1ccc(NC(=O)CSc2nc3ncccc3[nH]2)cc1	none (no result: HCV inh, CHX counter, Pf growth 96h, Pf growth 48h, Shiga toxin inh)
COc1ccc(C(=O)Nc2ccccc2C(=O)Nc2ccncc2)cc1	HCV inh inconclusive, CHX counter 25, Pf growth 48h 10µM
COc1ccc2cc(CN(CC3CCCO3)S(=O)(=O)c3ccc(C(C)=O)cc3)c(=O)[nH]c2c1 (centres undefined)	CHX counter 19.3, Pf growth 96h inconclusive, Shiga toxin inh 63.5 (no result: Pf growth 48h)
COc1cc(/C=C/C(=O)Nc2ccc(OC)c(S(=O)(=O)N3CCOCC3)c2)ccc1OC(F)F	HCV inh 0.25µM, HCMV inh -86 (no result: CHX counter, Pf growth 96h, Pf growth 48h, Shiga toxin inh)
CC1(C(=O)NCc2ccccc2)Oc2ccccc2NC1=O (centres undefined)	none (no result: Pf growth 96h)
O=c1ccc(/C=C/c2ccccc2)nn1Cc1ccccc1	none (no result: Pf growth 48h)
COc1ccccc1NC(=S)NC1CCCCCCCCCCC1	HCV inh 4.5µM, Pf growth 96h inconclusive, Pf growth 48h 1.5µM, HCMV inh -61
COc1ccc(N(CC(=O)N2CCCCC2)S(=O)(=O)c2ccc(OC)c(OC)c2)cc1	none (no result: HCV inh, CHX counter, Pf growth 96h, Pf growth 48h, Shiga toxin inh)
Cc1ccc(N(CC(=O)NCc2ccco2)S(=O)(=O)c2ccccc2)cc1	CHX counter 27.0, Pf growth 48h 13.1µM
O=C(NNC(=O)c1cnccn1)c1ccc(Cl)c(Cl)c1	HCV inh inconclusive, Pf growth 96h 3.7µM, Pf growth 48h inconclusive
C#Cc1ccc(CN2CCCC(C(=O)Nc3ccccc3Oc3cccnc3)C2)cc1 (centres undefined)	Pf growth 48h 10µM
Cc1ccccc1OCC(O)Cn1c(=N)n(CCN2CCCCC2)c2ccccc21 (centres undefined)	HCMV inh -92.0 (no result: HCV inh, CHX counter, Pf growth 96h, Pf growth 48h, Shiga toxin inh)
CCOc1ccc(CC(=O)N/N=C/c2cccnc2)cc1OCC	none
COc1ccc(C2C=C(c3ccccc3)Nc3nnnn32)cc1 (centres undefined)	CHX counter 21, Shiga toxin inh 53
COc1cc2cc(C(c3nnnn3C(C)(C)C)N3CCc4ccccc4C3)c(=O)[nH]c2cc1OC (centres undefined)	Pf growth 96h inconclusive, Pf growth 48h inconclusive
